Compounds with a hit are over-represented: about 2.1% of the library has one in this group of screens.
PTAP TSG101 blk: blocks PTAP/TSG101 interaction to inhibit HIV-1 budding; Q99816; Potency, µM (titrated, usually from 115 µM), actives largely listed as inhibitors; 340,000 tested, under 10 active; Fluorescence polarization, FITC-PTAP peptide / Tsg101 binding; active = well fitted inhibition curve with a large enough effect in the main read-out, with a control signal flat, not every such curve was filed as active; inconclusive = small, poorly fitted or top-dose-only effect, or effect the other way, or a change in a side signal; inactive = no such curve, though single readings can be large or run the other way
Target sequence (Q99816 whole entry, looked up): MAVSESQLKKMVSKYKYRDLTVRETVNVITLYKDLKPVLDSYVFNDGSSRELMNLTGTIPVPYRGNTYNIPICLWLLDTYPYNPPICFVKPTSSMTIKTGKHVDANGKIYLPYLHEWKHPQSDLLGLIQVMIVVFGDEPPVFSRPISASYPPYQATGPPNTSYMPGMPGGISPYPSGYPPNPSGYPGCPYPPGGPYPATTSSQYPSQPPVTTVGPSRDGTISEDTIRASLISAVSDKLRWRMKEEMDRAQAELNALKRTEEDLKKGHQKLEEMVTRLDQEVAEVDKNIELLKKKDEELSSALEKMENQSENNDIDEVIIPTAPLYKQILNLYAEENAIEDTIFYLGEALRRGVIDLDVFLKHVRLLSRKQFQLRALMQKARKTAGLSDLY
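Steps: Tsg101 binding domain dispensed (10 uM final), compounds pinned in DMSO, FITC-labeled PTAP-motif peptide added (50 nM final); after 20 min binding at room temperature, polarization measured.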
FUS suppressor: rescues growth of FUS-expressing yeast; S. cerevisiae FUS-expressing, growth rescue, OD600, 24 h; Potency, µM (titrated, usually from 76.6 µM), most hits filed as activators; 390,000 tested, 0.24% active; AID 1347120; note: nearly all actives have a fitted effect of over 55% in size
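Steps: raffinose overnight preculture; dilution to OD 0.005 in 2% galactose minimal medium; compound addition (concentration series); 24hr at 30C, 99% humidity; absorbance read at 600 nm.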
TDP-43 yeast inh: inhibitors of TDP-43 toxicity in yeast; Potency, µM (highest dose often 46.1 µM), usual class: activators; AID 652104; 410,000 tested, 1.8% active; TDP-43 expressing yeast growth rescue, BacTiter-Glo, 24 h; note: nearly all actives have a fitted effect of over 50% in size
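Yeast expressing TDP-43 (pregrown in raffinose, seeded at OD600=0.02 in galactose medium) exposed to compounds 24 hr at 30 deg C. Growth read by BacTiter-Glo luminescence; rescue of toxicity appears as increased signal.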
aSyn yeast inh: rescues yeast growth from alpha-synuclein toxicity; Potency, µM (highest dose often 46.1 µM), most hits filed as activators; 370,000 tested, 0.14% active; Yeast expressing alpha-synuclein, growth rescue, BacTiter-Glo, 24 h; note: nearly all actives have a fitted effect of over 65% in size
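Galactose-induced alpha-syn yeast (OD600=0.02, raffinose-pregrown) + pinned cpd, 24 hr, 30 deg C; growth by BacTiter-Glo luminescence. Growth restoration scores as activation.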
Abeta yeast res: restores growth of yeast expressing A-beta42 peptide; yeast expressing A-beta42, growth rescue, OD600, 48 h; response scale: 0% DMSO, 100% iron-clioquinol control; Potency, µM (series often up to 46.1 µM), usual class: activators; 410,000 tested, 0.063% active; note: nearly all actives have a fitted effect of over 55% in size
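Yeast growth medium received pinned compounds, then yeast cells expressing toxic A-beta were added; plates incubated at 30 C for 48 hr. Growth read as absorbance at 600 nm, normalized to DMSO and equimolar FeCl3 plus clioquinol controls.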
Of the large screens only hits and unclear results are named; the others gave an inactive call; ! = not active in a repeat. Unless noted, calls come from the whole dose curve; as a rule, active = well fitted curve in the direction sought with a large enough effect; inconclusive = small, poorly fitted or top-dose-only effect, or another doubt; inactive = no such curve, though single readings can be large; an effect the other way counts as inactive or inconclusive.

C=CCn1c2ccccc2c(=O)c2cc(C#Cc3ccccn3)ccc21	TDP-43 yeast inh 20µM
Cc1ccc(S(=O)(=O)N2C3CC(c4ccccc4)N(S(=O)(=O)c4cccc(Cl)c4)CC3C(=O)C[C@H]2c2ccccc2)cc1 (some centres undefined)	none (no result: PTAP TSG101 blk)
CCCNc1nc(Nc2ccc(C)cc2)nc(N2CCCC2)n1	TDP-43 yeast inh 11.2µM
COc1ccc(NC(=O)c2oc3ccccc3c2NC(=O)Cc2coc3cc(C)ccc23)cc1	none (no result: PTAP TSG101 blk, aSyn yeast inh)
O=C(COc1cccnc1[N+](=O)[O-])Nc1ccccc1Sc1ccccc1	TDP-43 yeast inh 14µM (no result: FUS suppressor)
COc1ccc(Cl)cc1C(=O)NCCS(=O)(=O)N1CCN(c2ccccc2OC)CC1	FUS suppressor inconclusive, TDP-43 yeast inh 11.2µM (no result: PTAP TSG101 blk, aSyn yeast inh)
Cc1cccc(NC(=O)Cn2c(=O)n(Cc3ccccc3)c(=O)c3sc4ccccc4c32)c1	none (no result: PTAP TSG101 blk, aSyn yeast inh)
CCCN(CC(=O)Nc1ccccc1OC)C(=O)c1ccc(COc2ccccc2)o1	FUS suppressor inconclusive, TDP-43 yeast inh 11µM
Cc1cc(Cl)ccc1-c1nc(NC(C)C)nc2ccsc12	TDP-43 yeast inh 35.5µM, aSyn yeast inh inconclusive (no result: PTAP TSG101 blk)
COc1cc(NC(=O)c2ccccc2)cc(OC)c1	aSyn yeast inh 3.55µM
COC(=O)C1=C(C(=O)OC)[C@]2([C@H]3CC=CCN[C@@H](Cc4ccccc4)C(=O)N3Cc3ccccc3)C=C[C@H]1O2	FUS suppressor 22µM
CC(Oc1cccnc1[N+](=O)[O-])C(=O)Nc1cccc(Cl)c1 (centres undefined)	TDP-43 yeast inh 15.8µM
CSc1ccccc1CNc1nc(NCC2CC2)nc2ccsc12	none (no result: PTAP TSG101 blk)
CCOc1ccc(C(=O)CC(C(=O)O)N2CCCCC2)cc1 (centres undefined)	TDP-43 yeast inh 35µM
COc1ccc(N2C(=O)N3[C@H](c4ccc(Br)cc4)[C@@H]4C(=O)N(C(C)(C)C)C(=O)[C@@H]4[C@]3(Cc3ccccc3)C2=O)cc1	FUS suppressor 12.6µM
Cc1cc(Nc2nnnn2-c2ccccc2)n(-c2ccccc2)n1	none
COc1ccc(OC)c(NC(=O)CSc2nccn2-c2cc(C)cc(C)c2)c1	TDP-43 yeast inh inconclusive (no result: PTAP TSG101 blk)
O=C1NC(c2cccc3ccccc23)Nc2ccc(Cl)cc21 (centres undefined)	TDP-43 yeast inh 11µM (no result: FUS suppressor)
COc1cccc(CNC(=O)c2cc3c(c(-c4cccc(-c5cccc(C#N)c5)c4)n2)[C@H](CCO)N(S(=O)C(C)(C)C)C3)c1 (some centres undefined)	FUS suppressor 22.4µM, TDP-43 yeast inh inconclusive (no result: PTAP TSG101 blk)
O=C(Nc1ccc(C(F)(F)F)cc1)C1CCN(c2cnccn2)CC1	TDP-43 yeast inh 15.8µM!
CCOC(=O)/C(=N/Nc1ccccc1)N1CCCc2ccccc21	none (no result: FUS suppressor)
c1ccc(-c2csc3ncnc(N4CCc5ccccc5C4)c23)cc1	TDP-43 yeast inh 11.2µM (no result: FUS suppressor)
CN(N)c1nc(-c2ccccc2)cc(-c2ccccc2)n1	TDP-43 yeast inh 11.2µM
Cc1cccn2c(=O)c(C=O)c(N3CCCCC3)nc12	none
Nc1c(C(=O)N2CCCCC2)sc(=S)n1-c1ccccc1	none
COc1ccc(NC(=O)C2CCCN(S(=O)(=O)c3ccc4c(c3)CCCC(=O)N4)C2)c(OC)c1 (centres undefined)	none (no result: PTAP TSG101 blk)
O=[N+]([O-])c1ccc(Nc2cccc(F)c2)nc1	TDP-43 yeast inh 12.6µM
CC1(C(=O)NS(=O)(=O)c2ccccc2Cl)CCN1C(=O)c1cccc2ccccc12 (centres undefined)	TDP-43 yeast inh inconclusive (no result: PTAP TSG101 blk)
COc1ccc(-c2csc3ncnc(N4CCN(c5cccc(OC)c5)CC4)c23)cc1	TDP-43 yeast inh 11.2µM (no result: FUS suppressor)
O=C1C=C(NC2=CC3OC(c4ccccc4)OCC3OC2=O)CCC1 (centres undefined)	TDP-43 yeast inh 13µM, aSyn yeast inh 18µM (no result: FUS suppressor)
CC(=O)C1=CCC(c2ccccc2)N(Cc2ccccc2)C1 (centres undefined)	none (no result: PTAP TSG101 blk)
CN1C(=O)c2cc(NC(=O)Cc3ccccc3)ccc2OC[C@H]2O[C@H](CC(=O)O)CC[C@H]21	none (no result: PTAP TSG101 blk, TDP-43 yeast inh, aSyn yeast inh, Abeta yeast res)
O=C(Nc1nnc(C2CC2)o1)c1ccc(S(=O)(=O)N2CCCc3ccccc32)cc1	TDP-43 yeast inh 17.8µM, aSyn yeast inh inconclusive, Abeta yeast res inconclusive
Clc1ccc(-c2n[nH]c3c2CCC3)cc1Cl	TDP-43 yeast inh 20µM
COc1ccc(C2CC(=O)N(Cc3ccc(F)cc3)c3ccccc3S2)cc1 (centres undefined)	TDP-43 yeast inh 15.8µM (no result: PTAP TSG101 blk)
O=C(c1cccs1)N1CCN(c2nnc(-c3ccccc3)c3ccccc23)CC1	TDP-43 yeast inh 18µM
CCc1ccc(OCC(=O)NCc2ccco2)c(Br)c1	TDP-43 yeast inh 12.6µM
OC(c1ccccc1)(c1nc(-c2ccc3ccccc3c2)cs1)C(F)(F)F (centres undefined)	none (no result: PTAP TSG101 blk)
Cc1c(C(=O)N2CCN(c3ccccc3F)CC2)sc2nc(-c3ccccc3)cn12	TDP-43 yeast inh 14µM
COc1ccc(Cl)cc1NC(=O)CCc1c(C)nc2c(c1C)c(=O)n(C)c(=O)n2C	none (no result: PTAP TSG101 blk, aSyn yeast inh)
Cc1c(C(=O)NCc2cccs2)sc(=O)n1Cc1ccc(S(C)(=O)=O)cc1	none (no result: PTAP TSG101 blk)
Cc1ccc(-n2ncc3c(NCCCN(C)C)ncnc32)cc1Cl	none (no result: PTAP TSG101 blk, aSyn yeast inh)
C=CCN1C(=O)[C@@H](CC(=O)NCc2ccc(C)o2)[C@]2(C(=O)OCC)CCCCC/C=C/12	none (no result: PTAP TSG101 blk, TDP-43 yeast inh, aSyn yeast inh, Abeta yeast res)
CCC(C(=O)OCC(=O)NCc1ccc2c(c1)OCO2)c1ccccc1 (centres undefined)	TDP-43 yeast inh inconclusive
N#CCCCc1cn(-c2cccc(-c3noc4c3C(=O)N(CC(=O)N3CCOCC3)CC4)c2)nn1	none (no result: PTAP TSG101 blk, TDP-43 yeast inh, aSyn yeast inh, Abeta yeast res)
